# Reference: paper PMC10668032, “Altered binding affinity of SIX1-Q177R correlates with enhanced WNT5A and WNT pathway effector expression in Wilms tumor”
# Whole data set: some 33,000 sequences, median “e-score” near -0.05, cut for the highest 2% near 0.38. The list comes from a sample in which the highest values are over-represented; it also holds similar and randomly drawn sequences.
# Molecular target: T1, SIX1-Q177R homeodomain (human, UniProt Q15475 108-198, Q177R)
# T1 sequence: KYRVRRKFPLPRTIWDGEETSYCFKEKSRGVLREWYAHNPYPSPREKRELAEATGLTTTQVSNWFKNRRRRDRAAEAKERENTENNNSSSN
# Test: universal protein binding microarray; Universal all-10-mer PBM (8x60K, AMADID 030236), 300 nM GST-tagged protein, Alexa Fluor 488 anti-GST; buffer, salt, pH and temperature not stated (as in Berger); high values mean tight binding
# Conditions: protein: ivt; tags: N-terminal GST; dsDNA, one strand shown
# Procedure, shortened: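 Binding of GST-tagged homeodomains is given as 8-mer E-scores from the Universal PBM Analysis Suite. The proteins were produced by in vitro transcription/translation, quantified by anti-GST western blot against a recombinant GST standard curve, and applied in duplicate at 300 nM final concentration to universal 'all 10-mer' protein binding microarrays (8×60K format).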
row,Sequence,binding signal [E-score]
1,GGGTAACA,0.281 ± 0.0312
2,GGGCGACA,0.156 ± 0.0211
3,CGTGTCGA,0.404 ± 0.0138
4,ACCCCGCC,0.271 ± 0.018
5,ACCCACCC,0.276 ± 0.0223
6,GCCGGGTA,0.197 ± 0.033
7,GTGTCATA,0.458 ± 0.00496
8,AGCACCAC,0.272 ± 0.00962
9,AGTGTTTA,0.296 ± 0.0461
10,CACACGAA,0.217 ± 0.0302
11,AAGCTACA,0.178 ± 0.0271
12,ACACTACT,0.393 ± 0.0188
13,ATGTGTAG,0.183 ± 0.0469
14,CCGACACG,0.418 ± 0.0317
15,TGGTGCAA,0.169 ± 0.0456
16,GAAAACAC,0.383 ± 0.0136
17,CACACACA,0.184 ± 0.063
18,CGGCGTAC,0.209 ± 0.00229
19,GGATACCC,0.403 ± 0.00919
20,CACCACGC,0.2817 ± 0.00156
21,GAGGACAC,0.401 ± 0.00566
22,GCTATACC,0.169 ± 0.0037
23,CGCGGGCA,0.276 ± 0.0364
24,CCTTGACC,0.172 ± 0.00687
25,GCACCCCA,0.257 ± 0.053
26,GATACCAA,0.263 ± 0.0211

row,Sequence,binding signal [E-score]
1,TCACACGA,0.226 ± 0.00234
2,AAGTACCC,0.2054 ± 0.000912
3,CGGGGATA,0.202 ± 0.00822
4,ACAACACT,0.35 ± 0.00607
5,GGGATCCA,0.211 ± 0.0194
6,GACACGTC,0.381 ± 0.00585
7,CCCCCGTA,0.155 ± 0.0244
8,AAGGTGGT,0.151 ± 0.00564
9,CACCAGGC,0.336 ± 0.016
10,ACCCGCCA,0.152 ± 0.0278
11,ACCCACAG,0.217 ± 0.00978
12,ACACTAGT,0.389 ± 0.00685
13,ACCGGGTA,0.212 ± 0.00998
14,ACACCAGC,0.4638 ± 0.00122
15,CGTGACAC,0.454 ± 0.00689
16,CCCGTGTA,0.453 ± 0.00915
17,AATACACA,0.188 ± 0.0145
18,ACACGAGC,0.3292 ± 0.0011
19,CAACGCCG,0.164 ± 0.00575
20,CAAAACAC,0.321 ± 0.0321
21,GTATGGTA,0.159 ± 0.00206
22,CACTCCAA,0.161 ± 0.0414
23,AGCGTGTC,0.393 ± 0.00925
24,CTACACGA,0.388 ± 0.00636
25,CACCAACA,0.377 ± 0.0268
26,GTGAAATA,0.172 ± 0.00835

row,Sequence,binding signal [E-score]
1,ACACTGGT,0.4256 ± 0.00135
2,AGTGTGAA,0.276 ± 0.021
3,GACACTGA,0.403 ± 0.0214
4,CCGCCCCA,0.239 ± 0.0124
5,ACACTGGA,0.3915 ± 0.0011
6,CGCACACA,0.16 ± 0.0759
7,ATCCACAG,0.185 ± 0.0127
8,CCGAACCG,0.175 ± 0.0143
9,CCCGGGGA,0.206 ± 0.0149
10,GGGATCCC,0.31 ± 0.0322
11,ACACGCTA,0.383 ± 0.0134
12,GACCACAC,0.269 ± 0.0108
13,AGGAGGTG,0.2857 ± 0.000318
14,CTGTGTAA,0.153 ± 0.011
15,GAACACGA,0.3393 ± 0.000771
16,ATCCCCTG,0.156 ± 0.0119
17,ACCCGACT,0.207 ± 0.0388
18,TGACCCCA,0.279 ± 0.0177
19,TCTTAACA,0.202 ± 0.0606
20,CACTATAG,0.192 ± 0.0146
21,AGGGACAC,0.402 ± 0.019
22,CGGCTGAC,0.174 ± 0.0351
23,CACTTGAC,0.258 ± 0.0158
24,GGGATGTA,0.159 ± 0.0364
25,ACCAATAC,0.1574 ± 0.000269
26,CCGAACCC,0.186 ± 0.0116

row,Sequence,binding signal [E-score]
1,GGGATCAC,0.2771 ± 0.000933
2,CTACACAG,0.161 ± 0.084
3,ATCCCCCG,0.266 ± 0.0176
4,AACCCCCG,0.244 ± 0.0392
5,AACACTGA,0.35 ± 0.0172
6,CAGTGTTA,0.402 ± 0.00939
7,ACTCCCCG,0.191 ± 0.00694
8,ATACGACA,0.18 ± 0.0318
9,CTACACTC,0.412 ± 0.0145
10,AGGGTGCA,0.265 ± 0.0337
11,GGGTATCA,0.3904 ± 0.00193
12,CGCCCAGC,0.161 ± 0.0486
13,ACACGGGA,0.411 ± 0.00748
14,CCATGGAA,0.156 ± 0.015
15,GCACACCC,0.396 ± 0.0314
16,CACTGTGC,0.204 ± 0.00431
17,CACACGAC,0.237 ± 0.00357
18,ACCCCGAA,0.228 ± 0.0524
19,ATTGGTGC,0.1599 ± 0.00112
20,CAAGTGTA,0.392 ± 0.0272
21,ATTAGGTG,0.296 ± 0.00518
22,CACCCGCC,0.339 ± 0.0104
23,CACCGGAC,0.315 ± 0.0498
24,CGTGTGAC,0.304 ± 0.0135
25,CACCCATC,0.277 ± 0.0196
26,TACACACA,0.259 ± 0.0395

row,Sequence,binding signal [E-score]
1,CGACCCCC,0.256 ± 0.0448
2,CGGTGCTC,0.218 ± 0.0427
3,ATGCGACA,0.198 ± 0.03
4,ATCCGACC,0.153 ± 0.0521
5,AGTAGGTG,0.279 ± 0.025
6,TGACACCA,0.4915 ± 0.00377
7,CGACACAG,0.251 ± 0.0668
8,CACGACTG,0.19 ± 0.0173
9,CGAGTCGA,0.151 ± 0.006
10,CTCGGGTA,0.168 ± 0.0141
11,GTGTGGCA,0.246 ± 0.0251
12,TGGAGTAA,0.233 ± 0.068
13,ACCCCCCC,0.31 ± 0.0449
14,CACACGCC,0.252 ± 0.0122
15,ACACGTGC,0.383 ± 0.0133
16,GTGTTCGA,0.409 ± 0.0112
17,ACACGAAA,0.302 ± 0.0196
18,CCCCCCTA,0.232 ± 0.01
19,AATGACTC,0.245 ± 0.00746
20,AACACGGA,0.372 ± 0.0198
21,CCCCGCCC,0.223 ± 0.0451
22,ACGACACT,0.4277 ± 0.00127
23,TCGACACA,0.188 ± 0.0429
24,AACCCCGC,0.194 ± 0.0341
25,ACCTTACC,0.155 ± 0.0397
26,ATACACTC,0.369 ± 0.0201

row,Sequence,binding signal [E-score]
1,GTGGTGTA,0.481 ± 0.00765
2,AGGACCCC,0.205 ± 0.0283
3,AACGTGTG,0.154 ± 0.0123
4,CTTACTCC,0.194 ± 0.0358
5,AGTGTATC,0.399 ± 0.0163
6,AGTGTCCA,0.348 ± 0.00804
7,AACACCTT,0.452 ± 0.0164
8,GACACTAA,0.369 ± 0.00967
9,AGTGGTGC,0.2454 ± 0.00132
10,TACACTGA,0.394 ± 0.0104
11,GTGTGCCA,0.242 ± 0.0264
12,GGACCCCC,0.26 ± 0.0595
13,GCGTACCC,0.237 ± 0.0376
14,CGGAGTCA,0.356 ± 0.0051
15,GGACACCC,0.48 ± 0.00768
16,ACGACCCG,0.179 ± 0.0515
17,ACCCAGCG,0.168 ± 0.00443
18,ATACTCCG,0.195 ± 0.0283
19,GGTGCATA,0.195 ± 0.0199
20,CCCGTAGG,0.178 ± 0.00511
21,CTTCTACC,0.203 ± 0.0258
22,CGAAACAC,0.339 ± 0.0288
23,AAGTGTTG,0.289 ± 0.02
24,CCCCTCGC,0.169 ± 0.0263
25,CTGTGACA,0.21 ± 0.00229
26,CTACACCA,0.4741 ± 0.00151

row,Sequence,binding signal [E-score]
1,CCGTGTAG,0.4463 ± 0.00194
2,CCACACTA,0.206 ± 0.00246
3,CTCCTACA,0.243 ± 0.0252
4,CAGTATCA,0.2 ± 0.0287
5,ATCGTGTG,0.229 ± 0.0199
6,ACCCACGC,0.171 ± 0.00328
7,ACTCCACA,0.206 ± 0.00721
8,ACGCTGGG,0.154 ± 0.0213
9,CCAATTTA,0.238 ± 0.0221
10,GGGAGTAC,0.2586 ± 0.000728
11,AAACGGTG,0.308 ± 0.011
12,CCGGGATC,0.164 ± 0.0362
13,GTCACACA,0.215 ± 0.0441
14,CAAACCCC,0.197 ± 0.0505
15,CCCGCGTA,0.154 ± 0.0151
16,GTGTAGGA,0.4 ± 0.00559
17,ACCCAGTA,0.175 ± 0.0267
18,CCGGGTAG,0.169 ± 0.0152
19,GTATCCCA,0.252 ± 0.00467
20,CACCGGAG,0.328 ± 0.00104
